M1 PAM: positive allosteric modulators of human M1 muscarinic receptor. P11229. CHO-K1 hM1, Fluo-8 calcium fluorescence, ACh EC20; 0% = ACh EC20, 100% = maximal ACh. activation, % at 3 µM. actives 0.088% (n = 360,000). AID 588819; in the data active = activation above about 19%, passing the limit was not always enough
Target sequence (P11229 whole entry, looked up): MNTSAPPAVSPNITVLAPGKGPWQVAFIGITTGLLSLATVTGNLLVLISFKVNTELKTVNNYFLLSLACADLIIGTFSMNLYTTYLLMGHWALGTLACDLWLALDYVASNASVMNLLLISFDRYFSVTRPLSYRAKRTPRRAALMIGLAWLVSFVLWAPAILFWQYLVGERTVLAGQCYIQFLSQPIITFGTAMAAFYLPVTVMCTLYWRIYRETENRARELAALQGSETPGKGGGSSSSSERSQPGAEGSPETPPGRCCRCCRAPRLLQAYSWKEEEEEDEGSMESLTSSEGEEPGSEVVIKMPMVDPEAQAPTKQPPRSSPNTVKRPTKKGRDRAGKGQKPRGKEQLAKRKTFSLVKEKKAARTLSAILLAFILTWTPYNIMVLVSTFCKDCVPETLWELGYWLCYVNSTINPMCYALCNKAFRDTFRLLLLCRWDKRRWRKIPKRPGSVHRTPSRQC
M1 ag: activates human CHRM1 receptor | P11229 | CHO-K1 hM1, Fluo-8 calcium fluorescence, agonist mode; 0% DMSO, 100% acetylcholine EC100 | activation, % at 3 µM | actives 0.33% (n = 360,000);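 active = activation above the run's mean compound activation plus 3 SD, cut at about 16% in these data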;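 note: peak over basal fluorescence ratio within a 140 s kinetic read after compound addition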
CHO-K1 Ca antag: M1 antagonist counterscreen hit in parental CHO-K1 cells; ATP-induced calcium, Fluo-8 fluorescence; inhibition, % at 3 µM; actives 0.6% (n = 360,000); AID 602250;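 active = inhibition above a per-plate cutoff, the plate's mean sample inhibition plus 3 SD, cut at about 24% in these data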
M1 antag: blocks human M1 muscarinic receptor. CHO-K1 hM1, Fluo-8 calcium fluorescence, ACh EC80 antagonist. actives 1.3% (n = 360,000). inhibition, % at 3 µM;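 active = percent inhibition above its own plate's cutoff, namely the mean of that plate's compound wells plus 3 SD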;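 note: peak over basal fluorescence ratio during 140 s after agonist addition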
M1 ag parental: counter-screen for M1 agonists: effect in parental CHO-K1 cells; Fluo-8 calcium fluorescence; scaled to maximal ATP response, vehicle zero; activation, % at 3 µM; actives 0.48% (n = 360,000); in the data active = activation above about 15%;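 note: untransfected CHO-K1 host cells lacking M1 receptor as counterscreen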
CHO-K1 Ca PAM: counter-screen for M1 PAMs: effect in parental CHO-K1 cells | ATP EC20, Fluo-8 calcium fluorescence; 0% at ATP EC20, 100% at ATP max | activation, % at 3 µM | actives 0.02% (n = 360,000) | AID 602247;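 active = activation above the run cutoff, the mean activation of all test compounds plus 3 SD, cut at about 40% in these data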;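 note: peak over basal fluorescence ratio in a 140 s read after ATP addition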
Numbers stand for hits; - = inactive; . = not tested or not shown; ! = not active in a repeat. Sampled rows, rich in hits. Any-hit rate of the full collection: about 2.3%.

SMILES	M1 PAM	M1 ag	CHO-K1 Ca antag	M1 antag	M1 ag parental	CHO-K1 Ca PAM
COc1ccc(C(=O)NC(C)c2cccnc2)cc1S(=O)(=O)N(C)Cc1ccccc1 (stereo not drawn)	-	-	-	-	-	-
COc1ccc(-c2cc(C(=O)N3CCN(c4ccccn4)CC3)c3ccccc3n2)cc1	-	-	-	30	-	-
CCOC(=O)[C@]12CCC=C1N(Cc1cccc3ccccc13)C(=O)[C@H](CC(=O)NCCC(C)C)C2	.	.	-	.	-	-
O=C1C2CCCN2C(c2cccs2)N1c1ccc(F)cc1 (stereo not drawn)	-	-	-	-	-	-
Cc1nc2cc(Cl)c(Cl)cc2n1CCCO	-	-	-	-	-	-
Cc1cccc(OCC(=O)Nc2ccc(N3CCN(C(=O)c4ccccc4)CC3)cc2)c1C	-	-	-	27	-	-
O=C(c1ccc(Cl)cc1)N1CCN(c2cc(=O)[nH]nc2-c2ccccc2)CC1	-	-	28	-	-	-
O=C(NC1CCCCC1)C(=O)c1c(-c2ccccc2)[nH]c2ccccc12	-	-	27	-	-	-
O=S(=O)(Nc1cccnc1)c1ccc(C2CCCCC2)cc1	-	-	-	27	-	-
Cc1cc(C)cc(NC(=O)c2cc(C)nc3ccccc23)c1	-	-	-	-	-	-
COc1ccc2[nH]c3c(=O)n(N)c(=O)[nH]c3c2c1	-	-	-	-	-	-
CSc1nc2c(cc1C#N)CCCCC2	-	-	-	30	-	-
O=c1c2c3c(sc2nc2n1CCCCC2)CCCCC3	-	-	-	-	-	-
COc1ccc2cc(C(=O)N/N=C/c3sc4ccccc4c3O)ccc2c1	-	32.7	-	-	-	-
NS(=O)(=O)c1ccc(N2CCN(C(=O)C3COc4ccccc4O3)CC2)nc1 (stereo not drawn)	-	-	-	-	-	-
O=C(C1COc2ccccc2O1)N1CCCCC1 (stereo not drawn)	-	-	23.9	-	-	-
Cc1cccc[n+]1CCCCCCCCCC[n+]1ccccc1C	-	-	-	-	-	-
OC(CC#CCN1CCOCC1)(c1ccccc1)c1ccccc1	-	-	-	-	-	-
CCC1CCC(C(=O)NC(C(=O)NCCN2CCOCC2)C(C)C)CC1 (stereo not drawn)	-	-	-	-	-	-
CC1(C)CCN2CCC(C)(C)c3c(O)ccc1c32	-	22.8	26.1	-	34.3	-
COc1cccc(-c2c(C(=O)N/N=C(\C)c3ccc(Cl)s3)nnn2-c2nonc2N)c1	-	22.2	-	-	-	-
COc1ccccc1S(=O)(=O)Cc1ccc(C(=O)NCCCN2CCN(c3ccc(F)cc3)CC2)o1	-	-	-	-	-	-
CN(C)c1ccc2c(c1)OC(N)=C(C#N)C2c1cccc(F)c1 (stereo not drawn)	-	-	-	-	17	-
Nc1nc(=S)ss1	-	-	-	-	-	-
Nc1cc(=O)[nH]c(SCc2ccc(Cl)cc2Cl)n1	-	-	-	-	15	-
SMILES	M1 PAM	M1 ag	CHO-K1 Ca antag	M1 antag	M1 ag parental	CHO-K1 Ca PAM
C/C(=N/OC(=O)c1c(-c2c(Cl)cccc2Cl)noc1C)c1cnccn1	-	-	-	77	-	-
COC(=O)/C(=C\C=C\c1ccccc1)NC(=O)c1ccccc1	-	-	29	-	-	-
CC(C)C(O)(CC#CCN1CCCC1)c1ccccc1 (stereo not drawn)	-	-	-	99.0	-	-
Cc1sc2ncnc(N3CCN(S(=O)(=O)c4ccc(F)cc4)CC3)c2c1C	-	-	-	29	-	-
COC(=O)c1ccc(CN2CCCC(CO)(Cc3ccc(F)cc3F)C2)cc1 (stereo not drawn)	-	-	-	48	-	-
COc1ccccc1/C=C/C(=O)NCC(=O)N=Nc1c(O)[nH]c2ccccc12	-	-	-	-	-	-
COc1ccc(/C(C)=N/N2CCCCC2)c(O)c1	-	18.1	-	-	-	-
CC(Oc1ccccc1)C(=O)N1CCc2ccccc2C1 (stereo not drawn)	-	-	-	-	-	-
COc1cccc(N2C(=O)C3CCCN3C2c2cccs2)c1 (stereo not drawn)	-	18	-	-	-	-
Cc1ccc(NS(=O)(=O)c2ccc(-c3coc(C)n3)cc2)c(Cl)c1	-	-	-	-	-	-
Cc1ccc(NC(=S)NCc2ccccc2)cc1[N+](=O)[O-]	-	-	-	-	-	-
Cc1ccc(NC(=S)Nc2ccc(Cl)c(Cl)c2)c(OC(F)F)c1	-	-	26.1	-	-	-
O=C1c2cccc3c(O)ccc(c23)C(=O)N1Cc1ccco1	-	68.2	26.1	30.3	65.3	-
CC1=C(C(=O)Nc2ccc(F)cc2)C(c2ccncc2)C2=C(CCCC2=O)N1 (stereo not drawn)	-	-	23.7	-	-	-
C[C@@H]1CN([C@H](C)CO)C(=O)CCCn2nncc2CO[C@H]1CN(C)Cc1ccc(-c2ccccc2)cc1	-	-	-	-	-	-
CN1CCC(C2(O)c3ccccc3CSc3sccc32)CC1 (stereo not drawn)	-	-	-	-	-	-
NC(=O)c1ccsc1NC(=O)COC(=O)COc1ccccc1[N+](=O)[O-]	-	-	-	-	-	-
COc1cc(/C=C2\SC(=Nc3ccccc3)NC2=O)cc(Cl)c1O	-	79	32	50	38	-
CC1(C(=O)NC2CCCC2)CCC(=O)N1C1CCN(Cc2ccccc2)CC1 (stereo not drawn)	-	-	-	-	-	-
OCC[C@@H]1C[C@H](O)[C@@H](O)[C@@]2(OCc3ccc(CO)cc32)O1	-	-	-	-	-	-
Cc1cc(/C=N/n2cnnc2)c(C)n1-c1ccc(Cl)cc1	-	-	-	-	-	-
CCN(C(=O)c1ccncc1)c1c(N)n(Cc2ccccc2)c(=O)[nH]c1=O	-	-	-	-	-	-
CSc1ccc2c(c1)C(N1CCN(C)CC1)Cc1ccccc1S2 (stereo not drawn)	-	-	-	79	15!	-
O=C(NC1CCN(Cc2ccccc2)CC1)c1cccc(S(=O)(=O)Nc2ccc(F)cc2)c1	-	-	-	-	-	-
O=C(CNC(=O)c1nc[nH]c1C(=O)NCc1ccccc1)OCc1ccccc1	-	-	-	38	-	-
CCOC(=O)c1c(C(C)(C)C)oc2ccc(OCC#N)cc12	-	-	-	27.8	-	-
CCOc1cc(/C=C2/SC(=O)N(CC(=O)N3CCc4ccccc4C3)C2=O)ccc1OCC(=O)O	19.2	-	-	-	-	-

High-throughput results from PubChem.
